This is a sample that favours compounds with a hit; in the whole collection about 5.2% have one here.
SMARCA2 act = activators of SMARCA2 function; MG213 cells, MMTV-luciferase reporter, dexamethasone, overnight; activation, % at 9.1 µM; 370,000 compounds, 1% hits; AID 652017; in the data active = activation above about 7.8%;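 note: 0% = vehicle wells and 100% = reference activator wells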
esBAF inh = blocks esBAF chromatin remodeling in mouse ES cells; Bmi1-luciferase knock-in reporter, 24 h; 100% = twice the neutral-well signal; reporter increase, % at 12.5 µM; 350,000 compounds, 2% hits; AID 602393; in the data active = activation above about 40%;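 note: 0% = median of the plate's neutral control wells and 100% = double that signal; a rise in the Bmi1 reporter signal indicates esBAF inhibition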
GRIN3A LBD mod = modulates the human NR3A ligand-binding domain | NR3A LBD differential scanning fluorimetry, Tm shift; 0% = protein alone, 100% = glycine-bound protein | Tm shift relative to glycine control, % at 25 µM | 340,000 compounds, 2.5% hits | AID 1259313;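 active = melting temperature shift of at least 10% of the positive control shift, at one fixed dose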
NadD inh = blocks S. aureus nicotinate mononucleotide adenylyltransferase; purified NadD enzyme, colorimetric absorbance read-out; inhibition, % at 20 µM; 360,000 compounds, 0.78% hits; AID 602399; in the data active = inhibition above about 26%
SKN-1 inh = blocks SKN-1 activity in C. elegans | 360,000 compounds, 0.49% hits | C. elegans VP596 Pgst-4::GFP/RFP ratio, acrylamide-induced, 24 h | inhibition, % at 21.8 µM;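 active = interference check ratio from 0.5 to 1.5 plus GFP to RFP signal ratio inhibition reaching or exceeding a fixed threshold, cut at about 30% in these data, passing the limit was not always enough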
Vif imaging = inhibitors of HIV Vif; HEK293T cells, Vif self-association by quenched fluorescence, imaging, 24 h; inhibition, % at 7.49 µM; 340,000 compounds, 0.35% hits; AID 602346; in the data active = inhibition above about 50%, passing the limit was not always enough
Active calls of the source: *.

What do the screens show for `O=S(=O)(Nc1ccc(O)c(Sc2nc3ccccc3s2)c1)c1cccc2ccccc12`?
SMARCA2 act: -2; GRIN3A LBD mod: 15*; NadD inh: 17; SKN-1 inh: 9; Vif imaging: -13

Results for CC(C)c1ccc(NC(=O)CCNS(=O)(=O)c2cc(Br)cnc2N)cc1 ?
SMARCA2 act: -1; esBAF inh: -10; GRIN3A LBD mod: 9; NadD inh: -2; SKN-1 inh: 1; Vif imaging: -9

What do the screens show for `COC(=O)c1c(C)[nH]c(/C=N/Nc2ccccc2)c1C`?
SMARCA2 act: 15*; GRIN3A LBD mod: 0; NadD inh: -7; SKN-1 inh: 17; Vif imaging: 0

How did CCn1c(=NC(=O)c2ccc(S(=O)(=O)N(C)C)cc2)sc2cccc(OC)c21 do in these assays?
SMARCA2 act: 2; GRIN3A LBD mod: 10*; NadD inh: 0; SKN-1 inh: 6; Vif imaging: 4

How did COc1cc(CNC(C)(C)CO)cc(Br)c1OCc1ccccc1 do in these assays?
SMARCA2 act: -1; esBAF inh: -9; GRIN3A LBD mod: -1; NadD inh: -3; SKN-1 inh: 4; Vif imaging: 56*

Results for COc1ccc(-c2csc3ncnc(Sc4nnnn4C)c23)cc1 ?
SMARCA2 act: 1; esBAF inh: -7; GRIN3A LBD mod: 0; NadD inh: -3; SKN-1 inh: -4; Vif imaging: 25

What do the screens show for `N#C[C@H]1[C@@H](c2ccc(C#CCC3CCCC3)cc2)[C@H](CO)N1C(=O)c1ccccn1`?
esBAF inh: 0

What do the screens show for `Cc1c(Nc2nc3ccccc3nc2NS(=O)(=O)c2cccc(Cl)c2)c(=O)n(-c2ccccc2)n1C`?
SMARCA2 act: -4; GRIN3A LBD mod: -7; NadD inh: 11; SKN-1 inh: 4; Vif imaging: 4

How did O=C(CSc1nncs1)Nc1ccc(N2CCCCC2)cc1 do in these assays?
SMARCA2 act: -1; esBAF inh: 57*; GRIN3A LBD mod: 2; NadD inh: -1; SKN-1 inh: 0; Vif imaging: -5

How did COc1ccc(C(=O)c2c3ccccc3[n+]([O-])n2Cc2ccc(C(N)=O)cc2)cc1 do in these assays?
SMARCA2 act: -1; esBAF inh: 19; GRIN3A LBD mod: 1; NadD inh: -5; SKN-1 inh: -5

Results for CC(C)NC(=O)N(C)C[C@H]1Oc2ncc(C#CCc3ccccc3)cc2C(=O)N([C@H](C)CO)C[C@H]1C ?
esBAF inh: -17

How did Nc1ccccc1SCC(=O)Nc1ccc(N2CCOCC2)cc1 do in these assays?
SMARCA2 act: -2; esBAF inh: 6; GRIN3A LBD mod: 0; NadD inh: -5; SKN-1 inh: -2; Vif imaging: 57*

What do the screens show for `C[C@H](CO)N1C[C@H](C)[C@H](CN(C)C(=O)c2ccncc2)OCCCC[C@H](C)Oc2ccc(NC(=O)CCCCCC(=O)Nc3ccccc3N)cc2C1=O`?
esBAF inh: -1

Results for CCCNC(=O)C[C@H]1C[C@H]2c3cc(NC(=O)CC4CC4)ccc3O[C@H]2[C@H](CO)O1 ?
esBAF inh: -6

What do the screens show for `COc1ccc2c(C)c(Cl)c(=O)oc2c1`?
SMARCA2 act: -2; esBAF inh: -5; GRIN3A LBD mod: 1; NadD inh: 3; SKN-1 inh: 1; Vif imaging: 53*

What do the screens show for `CO[C@@H]1CC[C@H]2CCN(C)C(=O)[C@H](C)[C@H](OC)CN(C)C(=O)c3cccc(C#N)c3OC[C@@H]1O2`?
esBAF inh: 5

How did Cc1ccc(/C=N/Nc2nncc(-c3ccccc3)n2)o1 do in these assays?
SMARCA2 act: 2; GRIN3A LBD mod: 1; NadD inh: -2; SKN-1 inh: 12; Vif imaging: 2

How did O=C(c1ccc(F)cc1)c1ccc(-c2ccc(F)cc2)nc1 do in these assays?
SMARCA2 act: 0; esBAF inh: 44*; GRIN3A LBD mod: 3; NadD inh: -4; SKN-1 inh: 14; Vif imaging: -9

How did COc1ccc(NC(=O)c2cccs2)cc1 do in these assays?
SMARCA2 act: 5; GRIN3A LBD mod: -18; NadD inh: 1; SKN-1 inh: 4; Vif imaging: 2

Results for CCCNC(=O)C[C@H]1CC[C@@H]2[C@H](COc3ccc(NC(=O)c4ccc(Cl)cc4)cc3C(=O)N2C)O1 ?
esBAF inh: 2

Results for O=C(Nc1ccc(OCc2ccccc2)cc1)c1cccs1 ?
SMARCA2 act: 1; esBAF inh: 68*; GRIN3A LBD mod: 25*; NadD inh: -6; SKN-1 inh: 9; Vif imaging: 7

Results for Cc1ccc(C)c(OCc2cc(C(=O)NC3CCOC(C)(C)C3)no2)c1 (centres undefined) ?
SMARCA2 act: 2; esBAF inh: 51*; GRIN3A LBD mod: 0; NadD inh: 2; SKN-1 inh: 26; Vif imaging: 0

How did Cc1ccc(C(=O)c2nocc2C(=O)c2cccs2)cc1 do in these assays?
SMARCA2 act: -1; esBAF inh: -4; GRIN3A LBD mod: 16*; NadD inh: -26; SKN-1 inh: -20; Vif imaging: 7

Results for CC1CN(C(=O)c2ccc(-c3ccccc3Cl)o2)CC(C)O1 (centres undefined) ?
SMARCA2 act: 0; esBAF inh: 33; GRIN3A LBD mod: -2; NadD inh: -1; SKN-1 inh: 18; Vif imaging: -2

How did CC(=O)c1sc(NC(=O)c2ccc(Cl)cc2)nc1C do in these assays?
SMARCA2 act: 0; esBAF inh: 51*; GRIN3A LBD mod: 0; NadD inh: -6; SKN-1 inh: 8; Vif imaging: 3

How did O=C(Nc1ccc2c(c1)OCO2)c1cnn2c(C(F)(F)F)cc(-c3ccco3)nc12 do in these assays?
SMARCA2 act: 1; esBAF inh: -7; GRIN3A LBD mod: -3; NadD inh: -3; SKN-1 inh: 34; Vif imaging: 1

What do the screens show for `Cc1nc(NC(=O)/C=C/c2ccccc2)sc1C(=O)Nc1cccc(Cl)c1`?
SMARCA2 act: 2; GRIN3A LBD mod: 32*; NadD inh: 12; SKN-1 inh: 1; Vif imaging: 3

What do the screens show for `CCOc1ccccc1N(C(=O)CNC(=O)c1ccco1)C(C(=O)NC(C)(C)C)c1ccncc1` (centres undefined)?
SMARCA2 act: -1; esBAF inh: 4; GRIN3A LBD mod: 395*; NadD inh: 1; SKN-1 inh: -2; Vif imaging: 2

What do the screens show for `CCOc1ccc(S(=O)(=O)c2c(C(=O)c3ccc(C)cc3)cnc3cc4c(cc23)OCCO4)cc1`?
SMARCA2 act: -4; GRIN3A LBD mod: -2; NadD inh: 17; SKN-1 inh: 6; Vif imaging: 4

Screens: PubChem, several laboratories
